# Values joined by “and” are separate entries in the source; they are usually repeats but may differ in a detail not shown here. Equal entries are not always repeated. Records with an inconclusive call do not appear. Entries that show only a call come without a potency. Unmarked numbers belong to inactive results. Active and inactive are the calls of the source. Unless noted, the call rests on the fitted dose curve; in most records, active means well fitted curve in the direction sought with a large enough effect; inconclusive means small, poorly fitted or top-dose-only effect, or another doubt; inactive means no such curve, though single readings can be large; an effect the other way counts as inactive or inconclusive.
# Columns and labels:
# [1] = target: Calcium and integrin-binding protein 1 (Homo sapiens) (UniProt Q99828); assay: Primary qHTS for Identification of Calcium Integrin Binding Protein 1 (CIB1) Competitor (AID 1508620);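 further: GST tagged CIB1 binding a fluorescein labelled alphaIIb integrin peptide tracer; top concentration of the series differs between compounds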
# Sequence of Calcium and integrin-binding protein 1 (Homo sapiens) (Q99828 whole entry, looked up): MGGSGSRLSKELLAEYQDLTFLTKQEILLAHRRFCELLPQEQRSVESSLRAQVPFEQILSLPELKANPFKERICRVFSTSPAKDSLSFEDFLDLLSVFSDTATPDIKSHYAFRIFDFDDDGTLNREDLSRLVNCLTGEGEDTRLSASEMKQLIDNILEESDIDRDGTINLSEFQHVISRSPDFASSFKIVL
# Summary of the method: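 Fluorescence polarization competition: CIB1-GST (1 uM final) preincubated with compound 15 min at room temperature, then FITC-labeled alphaIIb peptide (100 nM final) added for another 15 min. Polarization read at Ex 480/Em 540.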
# [2] = target: Cytochrome P450 2D6 (Homo sapiens) (UniProt P10635); assay: Cytochrome P450 family 2 subfamily D member 6 (CYP2D6) small molecule antagonists: luciferase biochemical (cell-free) qHTS assay (AID 1645840; active means well fitted curve in the direction sought with a large enough effect in the repeat runs; an effect the other way counts as inactive or inconclusive; further: nearly all actives have a fitted effect of over 55% in size; further: potency means the concentration at half of the fitted maximal effect)
# Sequence of Cytochrome P450 2D6 (Homo sapiens) (P10635 whole entry, looked up): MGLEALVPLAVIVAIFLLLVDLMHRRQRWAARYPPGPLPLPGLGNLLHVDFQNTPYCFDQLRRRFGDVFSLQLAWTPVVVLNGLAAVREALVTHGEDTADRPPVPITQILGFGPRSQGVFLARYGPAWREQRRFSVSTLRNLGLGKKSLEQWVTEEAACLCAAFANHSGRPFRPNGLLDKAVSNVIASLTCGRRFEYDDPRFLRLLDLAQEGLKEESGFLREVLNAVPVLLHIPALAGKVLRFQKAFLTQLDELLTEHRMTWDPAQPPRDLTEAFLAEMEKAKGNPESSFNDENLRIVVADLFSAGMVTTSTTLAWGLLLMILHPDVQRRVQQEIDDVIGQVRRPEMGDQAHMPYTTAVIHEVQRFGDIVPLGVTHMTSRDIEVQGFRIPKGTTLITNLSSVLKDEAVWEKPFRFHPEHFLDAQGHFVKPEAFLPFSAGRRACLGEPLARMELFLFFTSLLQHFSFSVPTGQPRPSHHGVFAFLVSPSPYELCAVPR
# Summary of the method: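 P450-Glo CYP2D6 system: proluciferin substrate converted by enzyme to luciferin, read by luminescence proportional to activity. Enzyme-substrate mix with compound 10 min at room temperature, then NADPH regeneration 1 h before detection reagent.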
# [3] = Primary qHTS for inhibitors of nuclear receptor binding SET domain protein 2 (NSD2) in an isogenic RCH-ACV NSD2 p.E1099K mutant (9B) (AID 1645876); further: nearly all actives have a fitted effect of over 70% in size; further: potency means the concentration at half of the fitted maximal effect
SMILES,Potency [1],Potency [2],Potency [3],"activity change, negative = viability loss [3]"
O=C(c1cn(Cc2cncn2Cc2ccc(Br)cc2)cc1-c1cccc2ccccc12)N1CCOCC1,inactive,10.7 µM (active),1.83 µM (active),–
CCOc1cc(N2CCC(O)CC2)ccc1Nc1ncc2c(n1)N(C1CCCC1)CCC(=O)N2C,inactive,inactive,2.05 µM (active),–
CC(=O)SCC(=O)c1ccc(NS(=O)(=O)c2ccc(OCCCN(C)C)cc2)nc1,inactive,inactive,1.29 µM (active),–
Cc1ncc(CCCN(C)C)cc1Nc1ncc2c(n1)-c1ccc(C(F)(F)F)cc1NC(=S)C2,inactive,13.5 µM (active),0.0916 µM (active),–
N#Cc1cc(F)cc(-c2nc(-c3ccccn3)no2)c1,inactive,10.7 µM (active),inactive,–
CCOCc1cc(OC)c(-c2ccc(C[C@H](NC(=O)c3c(F)cccc3F)C(=O)O)cc2)c(OC)c1,inactive,inactive,inactive,–
c1ccc(-c2csc(N3CCOCC3)n2)cc1,inactive,inactive,inactive,–
O=C(O)c1cc(-c2c(-c3ccccc3)nn3ccccc23)n[nH]c1=O,inactive,inactive,inactive,–
O=C(O)[C@H](Cc1ccc(Nc2nccc3ccncc23)cc1)NC1=C(Br)C(=O)C12CCCCC2,inactive,inactive,inactive,–
C[C@@H]1COCCN1c1cc(C2(S(C)(=O)=O)CC2)nc(-c2cccc3[nH]ccc23)n1,inactive,inactive,0.515 µM (active),–
CCNC(=O)Nc1ncc(-c2cc(-c3c(C)cc(OC)cc3C)nc(-c3cnccn3)n2)s1,inactive,8.49 µM (active),inactive,–
Cc1cnc(NC(=O)Nc2cc(Br)c(C)cc2OCC2CNCCO2)cn1 (stereo not drawn),inactive,12 µM (active),0.649 µM (active),–
Cc1cccc2c1NC(=O)C2(c1ccc(O)cc1)c1ccc(O)cc1,inactive,26.8 µM (active),3.25 µM (active),–
CN(C)CC1CCOC1(c1ccccc1)c1ccccc1 (stereo not drawn),inactive,2.24 µM (active),inactive,–
O=C(O)Cc1ccc2oc(-c3ccc(NC(=O)/C=C/c4ccc(Br)cc4)c(F)c3)nc2c1,inactive,inactive,inactive,–
CC(C)C(CO)Nc1nc(Nc2ccc(C(=O)O)c(Cl)c2)c2ncn(C(C)C)c2n1 (stereo not drawn),inactive,inactive,inactive,–

SMILES,Potency [1],Potency [2],Potency [3],"activity change, negative = viability loss [3]"
CN1CCC(Nc2nc(Nc3ccc(Oc4ccccc4)cc3)c3c(=O)[nH]cc(Br)c3n2)CC1,inactive,5.35 µM (active),1.83 µM (active),–
CC(C)c1cc(CNc2nc(Nc3cc(C4CC4)[nH]n3)cc(N3CCN(C)CC3)n2)on1,inactive,2.68 µM (active),64.9 nM (active) and 525 nM (active),–
O=C(CCCCN1CCOCC1)Nc1ccc(-c2cccnc2)cc1,inactive,6.01 µM (active),inactive,–
COc1cccc(Nc2ncnn3ccc(CN4CC[C@@H](N)[C@H](O)C4)c23)c1,inactive,9.52 µM (active),4.68 µM (active),–
CCCCOC(=O)NC(=O)C1c2ccccc2Oc2ccccc21,inactive,inactive,inactive,–
CNC(=S)NS(=O)(=O)c1cc(CCNC(=O)c2cc(Cl)ccc2OC)ccc1OC,inactive,inactive,inactive,–
COc1cc2ncnc(Nc3cccc(O)c3)c2cc1OC,inactive,inactive,2.9 µM (active),–
COc1ccc(CCO[C@@H]2CCCC[C@H]2N2CC[C@@H](O)C2)cc1OC,inactive,10.7 µM (active),inactive,–
Cc1cc(C(=O)N2Cc3cnn(C)c3Nc3ccccc32)ccc1CNC(=O)N1CCC[C@H]1C(=S)N1CCCN(C)CC1,inactive,inactive,inactive,–
Nc1nc(-n2cc(C(=O)O)c(=O)c3cc(F)c(N4CC(O)C4)c(Cl)c32)c(F)cc1F,inactive,inactive,inactive,–
CCC(Nc1ncnc2nc[nH]c12)c1nc2cccc(F)c2c(=O)n1-c1ccccc1 (stereo not drawn),inactive,inactive,0.0728 µM (active),–
Cc1ccc(Cc2c(C)nc3nc(SCC(=O)NCCN4CCNCC4)nn3c2C)cc1,inactive,inactive,inactive,–
CN(C)C(=O)NC1CCC(CCN2CCN(c3cccc(Cl)c3Cl)CC2)CC1 (stereo not drawn),inactive,12 µM (active),–,3.61% [at 9.23 µM]
CCOC(=O)Nc1cc(-c2ccc(C)c(NS(C)(=O)=O)c2)nn2c(C)nnc12,inactive,inactive,0.728 µM (active),–
Cc1cccc(/C=N/Nc2cc(N3CCOCC3)n3nc(-c4ccncc4)cc3n2)c1,inactive,3.79 µM (active),0.578 µM (active),–

# Source: PubChem BioAssay (NCATS)
